From the supplement of paper PMC9262897, “Low-cost anti-mycobacterial drug discovery using engineered E. coli” (Nature Communications, 2022)
Where a name gives a salt, the structure may show the parent alone. ± gives the standard deviation of the averaged measurements.

Test system: E. coli TESEC Mtb Alr
Assay: growth (OD600 after 10 h); higher = more growth (less inhibition)
Settings: compound 0.1 mM
Experimental: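 TESEC Mtb Alr E. coli, or the Alr+ wild-type control, in 384-well plates with Prestwick library compounds at 0.1 mM and 1% DMSO, across arabinose induction levels of 1E3 to 1E7 nM. Growth is read as OD600 after 10 h at 37 °C in triplicate biological replicates.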

[1] = arabinose 1000 nM, raw OD600 reference: median of DMSO wells 0.294, cell-free background 0.041
[2] = arabinose 10000 nM, raw OD600 reference: median of DMSO wells 0.264, cell-free background 0.041
[3] = arabinose 100000 nM, raw OD600 reference: median of DMSO wells 0.201, cell-free background 0.041
[4] = arabinose 1000000 nM, raw OD600 reference: median of DMSO wells 0.193, cell-free background 0.041
[5] = arabinose 10000000 nM, raw OD600 reference: median of DMSO wells 0.146, cell-free background 0.041

SMILES	growth [1]	growth [2]	growth [3]	growth [4]	growth [5]
CN1CCN(C(c2ccccc2)c2ccccc2)CC1 [Cyclizine hydrochloride]	0.278 ± 0.011	0.256 ± 0.0077	0.188 ± 0.025	0.142 ± 0.013	0.142 ± 0.0021
COc1ccc2[nH]c([S+]([O-])Cc3ncc(C)c(OC)c3C)nc2c1 (stereo not given) [Omeprazole]	0.232 ± 0.0033	0.2749 ± 0.0018	0.168 ± 0.011	0.122 ± 0.0034	0.131 ± 0.0049
Nc1ncn(C2OC(CO)C(O)C2O)c(=O)n1 (stereo not given) [Azacytidine-5]	0.106 ± 0.0065	0.0449 ± 0.0005	0.113 ± 0.0011	0.0465 ± 0.00069	0.0822 ± 0.0002
C[C@@](Cc1ccc(O)c(O)c1)(NN)C(=O)O [Carbidopa]	0.292 ± 0.024	0.118 ± 0.0053	0.228 ± 0.048	0.0919 ± 0.00096	0.193 ± 0.0067
COc1ccc(CC(C)NCC(O)c2ccc(O)c(NC=O)c2)cc1 (stereo not given) [Formoterol fumarate]	0.298 ± 0.0087	0.293 ± 0.011	0.219 ± 0.024	0.18 ± 0.011	0.16 ± 0.0057
CCCc1ncc(C[n+]2ccccc2C)c(N)n1 [Amprolium hydrochloride]	0.284 ± 0.029	0.2572 ± 0.0021	0.207 ± 0.027	0.18 ± 0.0063	0.142 ± 0.0046
CCCCN1CCCCC1C(=O)Nc1c(C)cccc1C (stereo not given) [Bupivacaine hydrochloride]	0.301 ± 0.0072	0.247 ± 0.0053	0.21 ± 0.0045	0.167 ± 0.0039	0.157 ± 0.0046
NCCCC(O)(P(=O)(O)O)P(=O)(O)O [Alendronate sodium]	0.305 ± 0.013	0.265 ± 0.007	0.24 ± 0.033	0.178 ± 0.0032	0.162 ± 0.0058
